Results reported in PubChem BioAssay (Tox21).
Values joined by “and” are separate entries in the source; they are usually repeats but may differ in a detail not shown here. Equal entries are not always repeated. Unmarked numbers belong to inactive results. Results filed as inconclusive are left out. A call without a number means that no potency is given here. Active and inactive are the calls of the source. Unless noted, calls come from the whole dose curve; as a rule, active = well fitted curve in the direction sought with a large enough effect in the repeat runs; inconclusive = weak or mixed curves; inactive = no such curve, though single readings can be large; an effect the other way counts as inactive or inconclusive.

Experiments:
[1] = qHTS assay to identify small molecule agonists of the estrogen receptor alpha (ER-alpha) signaling pathway in the presence of an antagonist - cell viability counter screen (AID 1259386);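 note: series mostly up to about 92 µM; cells exposed to compounds for 22 h at 37 °C before the viability read; nearly all actives have a fitted effect of over 30% in size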
In short: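 VM7Luc4E2, stripped-serum pre-culture 5 d; 24hr plating; +ICI-182,780 10.0nM final; cpds 15 conc, 22hr, 37C/5% CO2; CellTiter-Fluor added at 21hr, fluorescence 1hr later.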

[2] = molecular target: Progesterone receptor (Homo sapiens) (UniProt P06401); assay: qHTS assay to identify small molecule agonists of the progesterone receptor (PR) signaling pathway (AID 1346784; calls by dose curve; note: nearly all actives have a fitted effect of over 30% in size)
Chain of Progesterone receptor (Homo sapiens) (P06401 whole entry, looked up): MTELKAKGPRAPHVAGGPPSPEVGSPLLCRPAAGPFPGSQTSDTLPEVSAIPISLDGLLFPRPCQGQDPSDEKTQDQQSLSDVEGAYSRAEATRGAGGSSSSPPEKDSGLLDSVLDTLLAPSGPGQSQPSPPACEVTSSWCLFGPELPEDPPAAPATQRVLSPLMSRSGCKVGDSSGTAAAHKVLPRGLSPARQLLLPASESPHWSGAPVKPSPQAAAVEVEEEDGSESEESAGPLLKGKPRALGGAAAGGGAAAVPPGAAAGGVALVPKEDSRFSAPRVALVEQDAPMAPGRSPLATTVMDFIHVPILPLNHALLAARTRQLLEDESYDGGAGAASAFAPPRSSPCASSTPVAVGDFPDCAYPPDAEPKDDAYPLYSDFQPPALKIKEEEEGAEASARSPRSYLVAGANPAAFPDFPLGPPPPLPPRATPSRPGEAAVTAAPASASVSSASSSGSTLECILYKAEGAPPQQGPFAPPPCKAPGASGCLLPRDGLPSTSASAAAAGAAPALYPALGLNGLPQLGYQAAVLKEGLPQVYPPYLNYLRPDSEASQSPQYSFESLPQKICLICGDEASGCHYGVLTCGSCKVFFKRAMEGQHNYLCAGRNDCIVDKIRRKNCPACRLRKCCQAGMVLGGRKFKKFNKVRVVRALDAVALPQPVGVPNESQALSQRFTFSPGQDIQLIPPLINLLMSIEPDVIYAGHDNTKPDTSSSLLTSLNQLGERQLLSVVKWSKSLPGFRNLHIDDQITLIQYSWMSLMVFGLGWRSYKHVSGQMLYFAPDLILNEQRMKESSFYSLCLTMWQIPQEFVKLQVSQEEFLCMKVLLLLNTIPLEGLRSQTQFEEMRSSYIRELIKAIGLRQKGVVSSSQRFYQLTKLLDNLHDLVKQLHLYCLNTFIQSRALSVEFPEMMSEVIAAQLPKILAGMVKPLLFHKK
In short: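 Fluorescence from LiveBLAzer B/G FRET substrate cleavage (2 hr, RT) reported PR activation in PR-UAS-bla HEK 293T cells treated 16 hr at 37C/5% CO2 with compounds; medium contained 2% charcoal-stripped FBS.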

[3] = molecular target: Progesterone receptor (Homo sapiens) (UniProt P06401); assay: qHTS assay to identify small molecule antagonists of the progesterone receptor (PR) signaling pathway (AID 1346795; active = well fitted inhibition curve with a large enough effect in the signal ratio in the repeat runs, not every such curve was filed as active; the % refers to the signal ratio)
In short: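 Fluorescence intensity measured 2 hr after adding beta-lactamase FRET substrate to PR-UAS-bla HEK293T cells that had been co-treated 16 hr with compound and 1 nM R5020 (final concentration) in 2% charcoal-stripped FBS.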

[4] = qHTS assay to identify small molecule antagonists of the progesterone receptor (PR) signaling pathway - cell viability counter screen (AID 1346798); note: series mostly up to about 92 µM; nearly all actives have a fitted effect of over 50% in size
In short: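 CellTiter-Glo luminescence; PR-UAS-bla HEK293T, 3,000 cells/well; compound + R5020, 16 hr, 37C/5% CO2; 30 min RT before read.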

[5] = qHTS assay to identify small molecule antagonists of the TGF-beta/Smad signaling pathway - cell viability counter screen (AID 1346824); note: nearly all actives have a fitted effect of over 50% in size
In short: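 SBE-bla HEK 293T cells, incubated overnight, then compound plus 0.25 ng/mL TGF-beta1 (stock added) for 5 hr at 37 C. Viability was read in the same wells by CellTiter-Glo luminescence after 30 min at room temperature.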

[6] = qHTS assay to identify small molecule agonists of the TGF-beta/Smad signaling pathway - cell viability counter screen (AID 1346829); note: top concentration of the series differs between compounds; nearly all actives have a fitted effect of over 45% in size
In short: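 HEK 293T SBE-bla line, 5 hr compound exposure at 37 C, multiplexed CellTiter-Glo viability read by luminescence.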

[7] = qHTS assay to identify small molecule agonists of the TGF-beta/Smad signaling pathway (AID 1346859; active = well fitted activation curve with a large enough effect in the signal ratio in the repeat runs, not every such curve was filed as active; the % refers to the signal ratio; note: series mostly up to about 77 µM)
In short: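 After overnight seeding, SBE-bla HEK 293T cells are dosed with compounds in DMSO and kept 5 hr at 37 C, 5% CO2. LiveBLAzer-type FRET substrate is then applied for 2 hr at room temperature.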

[8] = Human pregnane X receptor (PXR) small molecule agonists, qHTS cell viability counter screen (AID 1346977); note: nearly all actives have a fitted effect of over 50% in size
In short: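 Viability counter screen: CellTiter-Fluor signal in PXR-Luc HepG2 cells, 24hr compound exposure, 37C, 5% CO2.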

[9] = Caspase-3/7 induction in HepG2 cells by small molecules, qHTS assay (AID 1346978); note: nearly all actives have a fitted effect of over 15% in size
In short: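 Wild-type HepG2 cells, 2,000/well, settled 5 hr at 37 C and 5% CO2, then compound-treated for 17 hr; caspase-3/7 activity read by luminescent Caspase-Glo 3/7 after 30 min at room temperature.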

[10] = Caspase-3/7 induction in CHO-K1 cells by small molecules, qHTS assay (AID 1346980); note: nearly all actives have a fitted effect of over 15% in size
In short: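 Wild-type CHO-K1 cells exposed to compounds for 17hr at 37 C, 5% CO2. Caspase-3/7 activity then measured by Caspase-Glo 3/7 luminescence after 30min at room temperature.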

[11] = Caspase-3/7 induction in HepG2 cells by small molecules, qHTS cell viability counter screen (AID 1346981); note: series mostly up to about 92 µM; nearly all actives have a fitted effect of over 30% in size
In short: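 HepG2, WT, 2,000 cells/well; 5 hr pre-incubation 37 C/5% CO2; compound pin-transferred from DMSO; 16 hr exposure; CellTiter-Fluor, 1 hr; fluorescence read.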

[12] = molecular target: Nuclear receptor subfamily 1 group I member 2 (Homo sapiens) (UniProt O75469); assay: Human pregnane X receptor (PXR) small molecule agonists, qHTS assay (AID 1346982); note: nearly all actives have a fitted effect of over 35% in size
Chain of Nuclear receptor subfamily 1 group I member 2 (Homo sapiens) (O75469 whole entry, looked up): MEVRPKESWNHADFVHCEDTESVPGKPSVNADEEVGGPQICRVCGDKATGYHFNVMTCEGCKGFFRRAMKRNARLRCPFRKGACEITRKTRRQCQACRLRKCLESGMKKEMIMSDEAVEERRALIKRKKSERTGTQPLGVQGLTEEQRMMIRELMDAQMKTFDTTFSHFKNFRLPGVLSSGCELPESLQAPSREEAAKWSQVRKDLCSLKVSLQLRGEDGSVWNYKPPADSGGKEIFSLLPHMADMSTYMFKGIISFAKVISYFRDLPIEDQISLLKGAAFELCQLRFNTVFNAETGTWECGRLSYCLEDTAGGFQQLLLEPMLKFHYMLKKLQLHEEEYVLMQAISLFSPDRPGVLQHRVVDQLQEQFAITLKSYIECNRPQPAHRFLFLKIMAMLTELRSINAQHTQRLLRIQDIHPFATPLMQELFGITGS
In short: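 Luciferase signal from ONE-Glo (30 min, room temperature) measured activation of hPXR-driven CYP3A4 reporter expression in PXR-Luc HepG2 cells treated with compounds for 24 hr at 37 C.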

[13] = molecular target: Thyrotropin-releasing hormone receptor (Homo sapiens) (UniProt P34981); assay: qHTS assay to identify small molecule antagonists of the thyrotropin-releasing hormone receptor (TRHR) signaling pathway (AID 1346877; active = well fitted inhibition curve with a large enough effect in the repeat runs, not every such curve was filed as active; note: series mostly up to about 51 µM)
Chain of Thyrotropin-releasing hormone receptor (Homo sapiens) (P34981 whole entry, looked up): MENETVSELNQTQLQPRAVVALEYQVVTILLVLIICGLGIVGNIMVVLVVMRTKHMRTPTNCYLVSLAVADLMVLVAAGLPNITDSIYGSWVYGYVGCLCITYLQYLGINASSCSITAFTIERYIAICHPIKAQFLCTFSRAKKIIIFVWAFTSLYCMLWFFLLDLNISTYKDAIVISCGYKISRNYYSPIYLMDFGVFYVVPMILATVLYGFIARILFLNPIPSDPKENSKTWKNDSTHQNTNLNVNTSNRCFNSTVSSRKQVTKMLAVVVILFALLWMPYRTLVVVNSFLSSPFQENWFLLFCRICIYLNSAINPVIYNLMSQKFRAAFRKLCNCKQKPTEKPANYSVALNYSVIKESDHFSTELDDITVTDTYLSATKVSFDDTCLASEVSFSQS
In short: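 Intracellular calcium fluorescence, read kinetically every second over 3 min, reports TRH-evoked signalling in HEK293 cells carrying TRHR. Test compounds were added 5 min ahead of a 1 nM TRH challenge.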

[14] = Caspase-3/7 induction in CHO-K1 cells by small molecules, qHTS cell viability counter screen (AID 1346979); note: nearly all actives have a fitted effect of over 35% in size; note: potency is the fitted concentration of half-maximal effect
In short: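 Viability readout by fluorescence (CellTiter-Fluor) on wild-type CHO-K1 cells exposed for 16hr at 37C and 5% CO2 to compounds delivered in DMSO; reagent incubated 1hr before reading.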

[15] = molecular target: Cytochrome P450 2D6 (Homo sapiens) (UniProt P10635); assay: Cytochrome P450 Family 2 Subfamily D Member 6 (CYP2D6) small molecule antagonists: luciferase reporter qHTS assay (AID 1671196); note: nearly all actives have a fitted effect of over 50% in size; note: potency is the fitted concentration of half-maximal effect
Chain of Cytochrome P450 2D6 (Homo sapiens) (P10635 whole entry, looked up): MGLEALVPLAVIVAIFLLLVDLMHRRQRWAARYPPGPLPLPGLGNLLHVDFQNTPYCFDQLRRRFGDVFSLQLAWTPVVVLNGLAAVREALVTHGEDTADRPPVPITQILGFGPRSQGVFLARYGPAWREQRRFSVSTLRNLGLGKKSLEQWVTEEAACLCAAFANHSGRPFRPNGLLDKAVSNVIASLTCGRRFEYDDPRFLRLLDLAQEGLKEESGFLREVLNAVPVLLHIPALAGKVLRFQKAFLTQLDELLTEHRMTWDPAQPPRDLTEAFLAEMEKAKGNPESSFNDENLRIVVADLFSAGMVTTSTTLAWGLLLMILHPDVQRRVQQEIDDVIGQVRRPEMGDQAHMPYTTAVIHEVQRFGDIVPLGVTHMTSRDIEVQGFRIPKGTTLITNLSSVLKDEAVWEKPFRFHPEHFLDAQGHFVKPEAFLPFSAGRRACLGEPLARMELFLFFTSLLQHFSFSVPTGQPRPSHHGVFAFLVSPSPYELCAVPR
In short: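 Read-out is luminescence from luciferin formed by CYP2D6 turnover of a proluciferin substrate, recorded as relative luminescence units. Reactions ran 1 h at room temperature after NADPH regeneration solution was added.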

[16] = molecular target: Nuclear receptor subfamily 1 group I member 2 (Rattus norvegicus) (UniProt Q9R1A7); assay: Rat pregnane X receptor (rPXR) activation by small molecules, qHTS assay (AID 1346983); conditions: rPXR luciferase reporter cells, One-Glo luminescence, 24 h; max activation: stronger effect = higher value; note: nearly all actives have a fitted effect of over 20% in size
Chain of Nuclear receptor subfamily 1 group I member 2 (Rattus norvegicus) (Q9R1A7 whole entry, looked up): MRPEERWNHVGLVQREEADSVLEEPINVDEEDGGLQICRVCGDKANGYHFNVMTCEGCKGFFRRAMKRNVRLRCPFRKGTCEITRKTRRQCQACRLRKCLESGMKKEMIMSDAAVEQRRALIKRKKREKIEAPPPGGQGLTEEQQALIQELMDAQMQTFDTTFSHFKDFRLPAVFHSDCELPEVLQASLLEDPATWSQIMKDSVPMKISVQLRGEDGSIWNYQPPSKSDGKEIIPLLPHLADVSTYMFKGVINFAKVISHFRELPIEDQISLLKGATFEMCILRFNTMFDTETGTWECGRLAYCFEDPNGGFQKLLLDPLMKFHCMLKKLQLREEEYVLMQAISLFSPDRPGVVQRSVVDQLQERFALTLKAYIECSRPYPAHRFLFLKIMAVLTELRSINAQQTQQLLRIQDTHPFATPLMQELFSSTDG
In short: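 Cell-based rPXR activation assay: rPXR cells, 2,000 per well, rested 5hr at 37 C, then exposed to compounds in DMSO for 24 hr at 37 C. Luciferase activity read by One-Glo luminescence after 30 min at room temperature.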

[17] = molecular target: Nuclear receptor subfamily 1 group I member 2 (Homo sapiens) (UniProt O75469); assay: CYP3A4 induction through human pregnane X receptor (PXR) by small molecules, qHTS assay (AID 1346984); note: nearly all actives have a fitted effect of over 40% in size
In short: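 Luminescence readout: luciferase signal after One-Glo (30 min, room temperature), following 3 h at 37C with 3uM final Luciferin-IPA P450 substrate. Cells were DPX-2 (HepG2, PXR/CYP3A4-luc co-transfected) dosed for 24 h.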

[18] = molecular target: Nuclear receptor subfamily 1 group I member 2 (Homo sapiens) (UniProt O75469); assay: Human pregnane X receptor (PXR) activation by small molecules, qHTS assay (AID 1346985); note: nearly all actives have a fitted effect of over 40% in size
In short: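 DPX-2 cells (HepG2 co-transfected with a PXR response element and a CYP3A4-promoter luciferase construct) were seeded at 2,000 per well, rested 5 hr at 37C, then exposed to DMSO-dissolved compounds for 24 hr. Activation was read as luciferase luminescence.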

[19] = qHTS assay to identify small molecule agonists of the progesterone receptor (PR) signaling pathway - cell viability counter screen (AID 1346799; calls by dose curve; note: nearly all actives have a fitted effect of over 45% in size)
In short: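 In parallel with the beta-lactamase readout, cytotoxicity toward PR-UAS-bla HEK293T cells was measured by CellTiter-Glo luminescence following 16 hr compound incubation in 2% charcoal-stripped FBS medium.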

[20] = molecular target: Thyrotropin-releasing hormone receptor (Homo sapiens) (UniProt P34981); assay: qHTS assay to identify small molecule agonists of the thyrotropin-releasing hormone receptor (TRHR) signaling pathway (AID 1346891; calls by dose curve;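 note: HEK293 cells expressing TRHR with calcium dye readout; series mostly up to about 58 µM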)
In short: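 Compounds were tested as agonists at 15 concentrations, in triplicate, on TRHR-Hek293 cells; calcium-sensitive dye fluorescence was recorded for 3 min following addition.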

Structure (SMILES)	Potency [1]	outcome [2]	Potency [3]	Potency [4]	Potency [5]	Potency [6]	outcome [7]	Potency [8]	outcome [9]	Potency [10]	Potency [11]	Potency [12]	outcome [13]	Potency [14]	Potency [15]	max activation [16]	Potency [17]	Potency [18]	Potency [19]	Potency [20]
OCCC1CCCCN1 (stereo not given)	inactive	inactive	inactive	inactive	inactive	inactive	inactive	inactive	inactive	inactive	inactive	inactive	–	–	–	–	–	–	–	–
CC(C)CCCCCCOC(=O)c1ccc(C(=O)OCCCCCCC(C)C)c(C(=O)OCCCCCCC(C)C)c1	inactive	inactive	inactive	inactive	inactive	inactive	inactive	inactive	inactive	–	inactive	inactive	inactive	inactive	inactive	–	–	–	–	–
CC(=O)Nc1ccc(/C=N/NC(N)=S)cc1	inactive	inactive	inactive	inactive	inactive	inactive	inactive	inactive	inactive	inactive	inactive	–	–	inactive	inactive	-4.57% and -9.49%	inactive	inactive	–	–
N=C(N=C(N)N)N1CCOCC1	inactive	inactive	inactive	inactive	inactive	inactive	inactive	inactive	inactive	–	inactive	inactive	–	–	inactive	-1.18%	inactive	inactive	–	–
Nc1nc(N)c(-c2ccccc2)s1	inactive	inactive	inactive	inactive	inactive	inactive	inactive	inactive	–	inactive	inactive	inactive	–	–	inactive	-3.93%	inactive	inactive	inactive	–
CCCCCCCCCC=O	inactive	inactive	inactive	inactive	inactive	inactive	–	inactive	inactive	inactive	–	inactive	inactive	inactive	inactive	–	–	–	inactive	–
CCOC(=S)SSC(=S)OCC	inactive	inactive	inactive	inactive	inactive	inactive	inactive	inactive	inactive	–	inactive	inactive	–	inactive	–	-2.15%	inactive	inactive	–	–
CC(C)(C)C1CCCCC1O (stereo not given)	inactive	inactive	inactive	inactive	inactive	inactive	inactive	inactive	inactive	inactive	inactive	inactive	–	–	inactive	–	–	–	inactive	–
Cn1sccc1=O	inactive	inactive	inactive	inactive	inactive	inactive	inactive	inactive	inactive	–	inactive	–	inactive	30.6 µM (active) and 43.3 µM (active)	inactive	–	–	–	–	–
c1ccc(CNCc2ccccc2)cc1	inactive	inactive	inactive	inactive	inactive	inactive	inactive	inactive	inactive	–	inactive	inactive	–	–	1.12 µM (active)	–	–	–	inactive	–
CCOc1cc(OCC)c(C(=O)CCC(=O)O)cc1OCC	inactive	inactive	inactive	inactive	inactive	inactive	–	–	inactive	–	inactive	inactive	inactive	inactive	inactive	-2.62%	inactive	inactive	inactive	inactive
CC1(C)[C@H]2CC[C@]1(C)[C@H](O)C2	inactive	inactive	inactive	inactive	inactive	inactive	inactive	inactive	inactive	inactive	inactive	inactive	inactive	inactive	inactive	-0.529%	inactive	inactive	–	inactive
CCCCOC(=O)/C=C\C(=O)OCCCC	inactive	inactive	inactive	inactive	inactive	inactive	inactive	inactive	inactive	inactive	inactive	inactive	inactive	inactive	inactive	–	–	–	–	inactive
CCOc1ccc(NC(=O)CC(C)=O)cc1	inactive	inactive	inactive	inactive	inactive	inactive	inactive	inactive	inactive	inactive	inactive	inactive	inactive	inactive	35.6 µM (active)	–	–	–	–	–
C#CCOC(=O)[C@@H](C)Oc1ccc(Oc2ncc(Cl)cc2F)cc1	inactive	inactive	inactive	inactive	inactive	inactive	inactive	inactive	inactive	inactive	inactive	inactive	inactive	inactive	–	–	–	–	–	inactive
N#CCc1cccc(C(F)(F)F)c1	inactive	inactive	inactive	inactive	inactive	inactive	inactive	inactive	inactive	inactive	inactive	inactive	inactive	inactive	inactive	–	–	–	–	inactive
